# Unmarked numbers belong to inactive results. Records with an inconclusive call do not appear. Where a call stands in place of a potency, no number is given. Activity calls are given as the source filed them. Unless noted, the call rests on the fitted dose curve; in most records, active means well fitted curve in the direction sought with a large enough effect; inconclusive means small, poorly fitted or top-dose-only effect, or another doubt; inactive means no such curve, though single readings can be large; an effect the other way counts as inactive or inconclusive.
# Tests used:
# [1] = target: Tumor susceptibility gene 101 protein (Homo sapiens) (UniProt Q99816); experiment: qHTS Assay for Iinhibitors of HIV-1 Budding by Blocking the Interaction of PTAP/TSG101: Hit Validation (AID 651600); further: nearly all actives have a fitted effect of over 70% in size; further: potency means the concentration at half of the fitted maximal effect
# Procedure, shortened: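 FITC-PTAP peptide (50 nM final) binding to Tsg101 binding domain (10 uM final) was measured by polarization after 20 min at r.t. with compounds, in 10 mM HEPES pH 7.5 buffer with 0.15 M NaCl and 0.01% Tween 20.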
# [2] = target: Rap guanine nucleotide exchange factor 3 (Homo sapiens) (UniProt O95398); experiment: Confirmatory qHTS for antagonist of cAMP-regulated guanine nucleotide exchange factor 3 (EPAC1) (AID 1645880); conditions: EPAC1 Rap1B-BODIPY-GDP exchange, fluorescence; activity, negative = inhibition: at 115 µM (top of the series); further: nearly all actives have a fitted effect of over 55% in size; further: potency means the concentration at half of the fitted maximal effect
# Procedure, shortened: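 Nucleotide exchange uses 100 nM EPAC1, 250 nM RAP1B-BODIPY-GDP and 50 uM GDP, with compounds in a concentration-titration series. After 5 min at room temperature, fluorescence (480 nm ex/540 nm em) is read every 5 min for 30 min. Data are normalized to control ATA and DMSO.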
# [3] = target: Rap guanine nucleotide exchange factor 4 (Homo sapiens) (UniProt Q8WZA2); experiment: Confirmatory qHTS for antagonist of cAMP-regulated guanine nucleotide exchange factor 4 (EPAC2) (AID 1645885); further: nearly all actives have a fitted effect of over 25% in size; further: potency means the concentration at half of the fitted maximal effect
# [4] = target: Rap guanine nucleotide exchange factor 3 (Homo sapiens) (UniProt O95398); experiment: Counterscreen qHTS for antagonist of cAMP-regulated guanine nucleotide exchange factor 3 (EPAC1) (AID 1645888); further: potency means the concentration at half of the fitted maximal effect;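 on activity change, negative = inhibition: fluorescence loss as bound BODIPY-GDP is released from Rap1B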
# Procedure, shortened: (§1)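 Rap1B-BODIPY-GDP 250 nM + GDP 50 uM; cpds 7-pt, final 9.74 nM–152 uM (activator mode) or from 7.32 nM upwards (inhibitor mode); RT; FI 480/540 nm at 5 and 30 min, then ± cAMP, reread.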
# [5] = target: Rap guanine nucleotide exchange factor 3 (Homo sapiens) (UniProt O95398); experiment: Counterscreen qHTS for agonist of cAMP-regulated guanine nucleotide exchange factor 3 (EPAC1) (AID 1645889); further: nearly all actives have a fitted effect of over 40% in size; further: potency means the concentration at half of the fitted maximal effect
# Procedure, shortened: as §1
# [6] = target: Cytochrome P450 3A4 (Homo sapiens) (UniProt P08684); experiment: qHTS Assay for Inhibitors and Substrates of Cytochrome P450 3A4 (AID 884); further: potency means the concentration at half of the fitted maximal effect; nearly all actives have a fitted effect of over 50% in size
# Procedure, shortened: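 20 nM human CYP3A4 with 25 uM Luciferin-PPXE (at KM) in 200 mM KPO4, preincubated 10 min with compound; NADPH regeneration started a 60 min RT reaction. Luciferin detected by luminescence, normalized to 57 uM ketoconazole as full inhibition.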
# [7] = target: Cytochrome P450 3A4 (Homo sapiens) (UniProt P08684); experiment: qHTS Assay for Activators of Cytochrome P450 3A4 (AID 885); further: nearly all actives have a fitted effect of over 65% in size
# Procedure, shortened: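 Steps: enzyme/substrate mix dispensed; compound added, 10 min RT; NADPH regeneration solution added, 60 min RT; luciferin detection buffer stops reaction; 20 min later luminescence measured.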
# [8] = AP1 Signaling Pathway (AID 357; active means well fitted curve in either direction with a large enough effect, not every such curve was filed as active;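 further: ME-180 reporter cells stimulated with EGF at its EC50 level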); conditions: ME-180 AP-1-bla reporter, EGF-induced, beta-lactamase ratio, 5 h; at 7.69 µM (top of the series) unless noted
# Procedure, shortened: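 A ratiometric CCF4 readout (405 nm excitation; 460 and 530 nm emission) quantified AP-1-driven beta-lactamase in ME-180 cells after 5 h with compound and EC50 EGF; AC50 values were derived for activators and inhibitors.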
# [9] = Stat Signaling Pathway (AID 446; active means well fitted curve in either direction with a large enough effect, not every such curve was filed as active;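 further: ME-180 cervical cancer cells given 40 pM IL-6 alongside compound; SIE-controlled beta-lactamase reporter measured as 460/530 nm FRET emission ratio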)
# Procedure, shortened: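 Screening format detects activators and inhibitors alike: ME-180 SIE-bla cells stimulated at 40 pM IL-6 for 5 hrs with compound, then dual-emission beta-lactamase read at 405 nm excitation.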
# [10] = target: Glucocorticoid receptor (Homo sapiens) (UniProt P04150); experiment: GR-GFP Redistribution (AID 450;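 active means compounds whose dose series gives a full or clear partial fitted curve of increased nuclear translocation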; further: potency means the concentration at half of the fitted maximal effect); conditions: U2OS GR-GFP nuclear translocation, laser cytometry, 2 h
# [11] = qHTS for Inhibitors of the vitamin D receptor (VDR): Hit Validation using a Texas Red Assay (AID 602201); further: potency means the concentration at half of the fitted maximal effect
# Procedure, shortened: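 After a 2-hour room-temperature incubation, polarization of Texas-Red emission was read (Ex 595 nm/Em 615 nm). Final mix contained 7 nM Texas Red, 1.5 uM VDR-LBD and LG19078.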
# Chain of Rap guanine nucleotide exchange factor 4 (Homo sapiens) (Q8WZA2 whole entry, looked up): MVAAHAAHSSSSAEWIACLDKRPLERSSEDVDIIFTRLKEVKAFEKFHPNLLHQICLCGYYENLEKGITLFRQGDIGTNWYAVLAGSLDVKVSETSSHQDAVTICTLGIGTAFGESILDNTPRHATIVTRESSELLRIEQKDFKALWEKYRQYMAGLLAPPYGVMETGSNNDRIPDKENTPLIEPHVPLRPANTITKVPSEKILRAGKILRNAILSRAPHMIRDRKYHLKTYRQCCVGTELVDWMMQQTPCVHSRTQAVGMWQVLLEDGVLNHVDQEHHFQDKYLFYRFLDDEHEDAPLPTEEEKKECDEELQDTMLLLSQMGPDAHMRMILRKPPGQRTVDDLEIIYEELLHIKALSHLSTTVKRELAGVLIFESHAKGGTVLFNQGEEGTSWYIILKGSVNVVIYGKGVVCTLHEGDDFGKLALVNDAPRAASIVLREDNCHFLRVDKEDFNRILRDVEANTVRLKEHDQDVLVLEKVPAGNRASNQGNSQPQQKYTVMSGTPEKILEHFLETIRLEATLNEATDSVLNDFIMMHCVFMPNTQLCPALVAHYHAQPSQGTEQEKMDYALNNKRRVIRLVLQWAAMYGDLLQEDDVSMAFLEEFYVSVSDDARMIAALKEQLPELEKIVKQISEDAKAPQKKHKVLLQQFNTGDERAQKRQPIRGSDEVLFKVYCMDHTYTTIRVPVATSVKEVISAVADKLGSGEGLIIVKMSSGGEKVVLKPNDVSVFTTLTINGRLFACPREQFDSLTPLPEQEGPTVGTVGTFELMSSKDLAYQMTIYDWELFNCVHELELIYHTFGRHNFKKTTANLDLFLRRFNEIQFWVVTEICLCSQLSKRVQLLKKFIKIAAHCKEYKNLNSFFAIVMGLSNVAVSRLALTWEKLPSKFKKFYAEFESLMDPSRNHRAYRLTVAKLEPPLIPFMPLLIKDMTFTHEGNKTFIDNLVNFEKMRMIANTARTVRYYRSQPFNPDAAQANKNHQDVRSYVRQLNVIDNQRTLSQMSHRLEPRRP
# Chain of Rap guanine nucleotide exchange factor 3 (Homo sapiens) (O95398 whole entry, looked up): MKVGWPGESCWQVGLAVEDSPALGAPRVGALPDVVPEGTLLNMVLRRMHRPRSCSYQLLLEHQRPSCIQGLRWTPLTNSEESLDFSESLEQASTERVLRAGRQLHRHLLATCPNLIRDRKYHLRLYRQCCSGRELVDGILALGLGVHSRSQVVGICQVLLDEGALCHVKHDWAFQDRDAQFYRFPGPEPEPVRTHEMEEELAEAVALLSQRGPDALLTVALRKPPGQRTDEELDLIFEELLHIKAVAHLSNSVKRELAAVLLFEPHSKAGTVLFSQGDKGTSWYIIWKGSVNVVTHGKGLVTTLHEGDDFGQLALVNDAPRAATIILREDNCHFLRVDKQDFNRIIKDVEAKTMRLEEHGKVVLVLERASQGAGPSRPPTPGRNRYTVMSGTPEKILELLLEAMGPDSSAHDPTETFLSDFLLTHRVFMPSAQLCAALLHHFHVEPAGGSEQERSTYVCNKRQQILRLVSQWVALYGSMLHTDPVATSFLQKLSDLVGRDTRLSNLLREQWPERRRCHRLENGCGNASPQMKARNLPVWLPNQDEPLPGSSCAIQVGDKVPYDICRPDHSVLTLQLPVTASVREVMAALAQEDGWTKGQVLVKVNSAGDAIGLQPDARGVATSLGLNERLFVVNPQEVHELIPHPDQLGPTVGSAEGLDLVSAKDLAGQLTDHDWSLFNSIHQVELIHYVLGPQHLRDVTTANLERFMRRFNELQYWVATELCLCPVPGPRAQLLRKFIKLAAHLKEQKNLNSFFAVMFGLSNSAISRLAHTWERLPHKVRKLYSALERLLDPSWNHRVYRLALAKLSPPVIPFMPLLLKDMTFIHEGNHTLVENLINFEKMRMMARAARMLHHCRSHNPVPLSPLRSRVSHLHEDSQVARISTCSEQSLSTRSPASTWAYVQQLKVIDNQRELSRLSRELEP
# Chain of Tumor susceptibility gene 101 protein (Homo sapiens) (Q99816 whole entry, looked up, the tested form may be a part): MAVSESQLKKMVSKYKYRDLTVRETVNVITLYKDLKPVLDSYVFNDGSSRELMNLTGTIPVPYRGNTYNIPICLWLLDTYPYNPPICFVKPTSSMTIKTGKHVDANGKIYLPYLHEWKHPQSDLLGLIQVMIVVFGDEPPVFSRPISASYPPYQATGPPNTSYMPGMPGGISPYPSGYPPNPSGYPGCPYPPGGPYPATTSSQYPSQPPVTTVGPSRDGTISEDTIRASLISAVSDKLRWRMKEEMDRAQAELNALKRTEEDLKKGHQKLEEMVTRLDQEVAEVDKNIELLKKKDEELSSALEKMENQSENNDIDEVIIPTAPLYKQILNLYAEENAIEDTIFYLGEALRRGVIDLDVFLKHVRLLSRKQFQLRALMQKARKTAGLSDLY
# Chain of Cytochrome P450 3A4 (Homo sapiens) (P08684 whole entry, looked up): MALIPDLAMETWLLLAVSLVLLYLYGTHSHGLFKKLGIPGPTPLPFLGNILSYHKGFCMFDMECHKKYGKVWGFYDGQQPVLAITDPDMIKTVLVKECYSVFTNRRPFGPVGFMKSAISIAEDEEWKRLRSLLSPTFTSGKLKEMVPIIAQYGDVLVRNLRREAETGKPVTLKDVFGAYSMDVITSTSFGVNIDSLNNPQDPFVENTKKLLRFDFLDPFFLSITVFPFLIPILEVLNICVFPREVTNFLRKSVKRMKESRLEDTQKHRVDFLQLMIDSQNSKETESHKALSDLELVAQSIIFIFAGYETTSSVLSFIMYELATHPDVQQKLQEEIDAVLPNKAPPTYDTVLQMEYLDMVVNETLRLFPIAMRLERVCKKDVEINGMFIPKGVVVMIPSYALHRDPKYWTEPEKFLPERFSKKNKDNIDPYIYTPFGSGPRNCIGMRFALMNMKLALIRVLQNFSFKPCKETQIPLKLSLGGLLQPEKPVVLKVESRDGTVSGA
# Chain of Glucocorticoid receptor (Homo sapiens) (P04150 whole entry, looked up): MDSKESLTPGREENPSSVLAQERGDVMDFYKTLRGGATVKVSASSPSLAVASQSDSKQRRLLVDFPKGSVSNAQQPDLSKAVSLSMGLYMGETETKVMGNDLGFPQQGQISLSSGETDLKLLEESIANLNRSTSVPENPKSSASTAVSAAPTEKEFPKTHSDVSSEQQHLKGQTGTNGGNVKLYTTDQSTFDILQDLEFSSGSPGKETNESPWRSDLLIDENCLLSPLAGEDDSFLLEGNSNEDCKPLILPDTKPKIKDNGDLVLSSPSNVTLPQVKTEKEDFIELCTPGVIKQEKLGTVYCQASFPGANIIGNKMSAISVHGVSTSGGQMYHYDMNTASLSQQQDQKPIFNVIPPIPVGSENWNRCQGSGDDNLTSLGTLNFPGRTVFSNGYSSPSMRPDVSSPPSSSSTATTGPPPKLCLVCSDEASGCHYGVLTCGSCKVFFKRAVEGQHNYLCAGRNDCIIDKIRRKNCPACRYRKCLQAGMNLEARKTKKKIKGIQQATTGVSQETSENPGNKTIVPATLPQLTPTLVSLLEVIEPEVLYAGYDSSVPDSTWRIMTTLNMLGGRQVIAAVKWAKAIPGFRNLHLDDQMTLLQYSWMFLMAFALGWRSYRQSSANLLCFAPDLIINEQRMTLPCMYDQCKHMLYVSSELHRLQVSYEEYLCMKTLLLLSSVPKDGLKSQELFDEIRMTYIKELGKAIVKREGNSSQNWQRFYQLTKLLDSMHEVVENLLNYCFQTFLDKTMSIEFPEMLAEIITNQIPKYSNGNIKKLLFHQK
compound,measurement,setting,value
CCN(CC)c1ccc(/C=C/C(=O)c2ccc(Br)cc2)cc1,Potency,[1],inactive
same,Potency,[2],inactive
same,Potency,[3],inactive
same,"activity change, negative = inhibition",[4],192% [at 30.8 µM]
same,Potency,[5],14.1 µM (active)
Cc1ccc(S(=O)(=O)/N=C2\C=C(NS(=O)(=O)c3ccccc3)C(=O)c3ccccc32)cc1,Potency,[2],26.9 µM (active)
same,Potency,[3],16.9 µM (active)
same,Potency,[4],inactive
same,Potency,[5],inactive
N#Cc1cc(Br)ccc1N=C1CCCN1c1ccccc1,Potency,[2],inactive
same,Potency,[3],3.01 µM (active)
same,Potency,[4],inactive
same,Potency,[5],inactive
CCN1CCc2c(sc(NC(=O)Nc3ccc(Cl)c(Cl)c3)c2C(N)=O)C1,Potency,[2],inactive
same,Potency,[3],84.9 µM (active)
same,Potency,[4],100 µM (active)
same,Potency,[5],112 µM (active)
CC1CC1c1ccc(/C=C(\C#N)C(=O)Nc2cc(Cl)ccc2Cl)o1 (stereo unspecified),Potency,[2],inactive
same,Potency,[3],inactive
same,Potency,[4],inactive
same,Potency,[5],inactive
COc1ccc(C(=O)N(CCc2ccccc2)Cc2cccs2)c(OC)c1,Potency,[2],inactive
same,Potency,[3],inactive
same,Potency,[4],inactive
same,Potency,[5],inactive
COc1ccccc1N1N=C(C(=O)c2ccccc2)C2C(=O)N(c3ccc(Br)cc3)C(=O)C21 (stereo unspecified),Potency,[2],inactive
same,Potency,[3],inactive
same,Potency,[4],inactive
same,Potency,[5],17.8 µM (active)
COc1cccc(/C(O)=C/c2nc3ccc(C(=O)NCCc4cccc(C)c4)cc3[nH]c2=O)c1,Potency,[2],inactive
same,Potency,[3],inactive
same,Potency,[4],inactive
same,Potency,[5],inactive
O=C(NCCOc1ccccc1F)c1ccccc1SCc1ccc(F)cc1,Potency,[2],inactive
same,Potency,[3],10.7 µM (active)
same,Potency,[4],inactive
same,Potency,[5],inactive
Cc1cccc(N2CCN(S(=O)(=O)c3ccc4c(c3)CCN4C(=O)CCC(=O)O)CC2C)c1 (stereo unspecified),Potency,[2],47.8 µM (active)
same,Potency,[3],inactive
same,Potency,[4],inactive
same,Potency,[5],inactive
Cn1c(N)c(C(=O)COC(=O)c2cc(-c3ccco3)nc3ccccc23)c(=O)n(C)c1=O,Potency,[6],25.1 µM (active)
same,outcome,[7],inactive
same,Potency,[2],47.8 µM (active)
same,Potency,[3],inactive
same,Potency,[4],inactive
same,Potency,[5],inactive
Brc1ccc(CSc2nccn2-c2ccccc2)cc1,Potency,[2],inactive
same,Potency,[3],inactive
same,Potency,[4],inactive
same,Potency,[5],1.58 µM (active)
COc1ccc(C2CC(c3cccs3)=NN2c2ccc(C=O)cc2)cc1 (stereo unspecified),Potency,[2],inactive
same,Potency,[3],inactive
same,Potency,[4],inactive
same,Potency,[5],44.7 µM (active)
O=C1C=C(c2c(O)ccc3ccccc23)c2ccccc2C1=O,Potency,[2],67.5 µM (active)
same,Potency,[3],47.8 µM (active)
same,Potency,[4],inactive
same,Potency,[5],35.5 µM (active)
COc1ccccc1C(=O)Oc1ccc2c(c1)O/C(=C\c1ccncc1)C2=O,Potency,[2],inactive
same,Potency,[3],84.9 µM (active)
same,Potency,[4],inactive
same,Potency,[5],35.5 µM (active)
COc1ccccc1N1CCN(C(=O)c2ccc(S(=O)(=O)N3CCCC3)cc2)CC1,Potency,[2],inactive
same,Potency,[3],inactive
same,Potency,[4],inactive
same,Potency,[5],inactive
COC(=O)c1ccc(Cn2nc(-c3cc(C)ccc3C)ccc2=O)cc1,Potency,[2],inactive
same,Potency,[3],inactive
same,Potency,[4],inactive
same,Potency,[5],inactive
COc1ccc(NC(=O)NS(=O)(=O)c2ccc(C)cc2)cn1,Potency,[2],inactive
same,Potency,[3],inactive
same,Potency,[4],inactive
same,Potency,[5],63.1 µM (active)
COc1ccc(C(=O)Nc2nc(-c3ccc(OC)cc3)c(-c3ccc([N+](=O)[O-])cc3)s2)cc1,Potency,[2],inactive
same,Potency,[3],inactive
same,Potency,[4],inactive
same,Potency,[5],63.1 µM (active)
O=C1CCN2C=Nc3cccc4ccc1c2c34,Potency,[1],6.51 µM (active)
same,Potency,[2],inactive
same,Potency,[3],inactive
same,"activity change, negative = inhibition",[4],142% [at 30.8 µM]
same,Potency,[5],11.2 µM (active)
O=C1OC(c2ccccc2)(c2ccccc2)c2ccccc21,Potency,[2],inactive
same,"activity change, negative = inhibition",[4],2.72% [at 30.8 µM]
Cc1c2ccccc2nc2c(F)c(NCCO)c(F)c(F)c12,Potency,[1],8.19 µM (active)
same,Potency,[2],inactive
same,Potency,[3],inactive
same,Potency,[4],inactive
CN1CC=C2C(C#N)=C(N)C(C#N)(C#N)[C@H](c3cccc(Cl)c3)C2C1 (stereo partly specified),"activity change, negative = inhibition",[8],-16.2% [at 17.2 µM]
same,outcome,[9],inactive
same,Potency,[10],> 20.6 µM
same,Potency,[2],inactive
same,Potency,[4],inactive
CC(C)(C)c1ccc(-n2nc(C#N)c(Cl)cc2=O)cc1,Potency,[11],15.8 µM (active)
same,Potency,[2],42.6 µM (active)
same,Potency,[3],0.338 µM (active)
same,Potency,[4],inactive
c1ccc(-c2cnn3c(-c4ccccc4)c(-c4ccccc4)nc3n2)cc1,Potency,[1],inactive
same,Potency,[2],inactive
same,Potency,[3],inactive
same,Potency,[4],inactive
Cc1cc(/C=C2\SC(=S)N(Cc3ccco3)C2=O)c(C)n1-c1cccnc1,Potency,[1],25.9 µM (active)
same,Potency,[2],inactive
same,Potency,[3],84.9 µM (active)
same,Potency,[4],inactive
CCCCn1nnnc1C(c1cc2ccccc2o1)N1CCCCC1 (stereo unspecified),Potency,[2],inactive
same,Potency,[4],inactive
CCOCCCNc1nc2c(C)cccn2c(=O)c1/C=C1\SC(=S)N(CC(C)C)C1=O,Potency,[2],inactive
same,Potency,[4],inactive
COC(=O)c1ccccc1-c1c2ccc(=N)cc-2oc2cc(N)ccc12,Potency,[2],inactive
same,Potency,[4],inactive
CCOc1ccc(S(=O)(=O)Nc2cc(SCC(=O)O)c(O)c3ccccc23)cc1,Potency,[2],67.5 µM (active)
same,Potency,[4],inactive
same,Potency,[5],56.2 µM (active)
Cc1ccc(-c2nc(S(=O)(=O)c3ccc(C)cc3)c(N3CCOCC3)o2)cc1,Potency,[2],inactive
same,Potency,[4],inactive
Cc1cccc(N2CCCC2=Nc2ccc(Br)cc2C#N)c1,Potency,[2],inactive
same,Potency,[4],inactive
same,Potency,[5],inactive
